Consider 52 molecules from PubChem BioAssay AID2546 (National Center for Advancing Translational Sciences (NCATS), 2010).

Screen size: about 310,000 compounds; about 11,000 (3.5%) were called active. Not shown: some 8% with an inconclusive outcome. Many of the other results were omitted from the sample, so actives are more common in it than they were. A number with no mark means an inactive call. Calls follow the shape of the dose curve; as a rule, active = well fitted inhibition curve with a large enough effect; inconclusive = small, poorly fitted or top-dose-only effect, or effect the other way; inactive = flat fitted curve, though single readings scatter.
% is scaled to controls: 0 for no effect and ±100 for the full control effect; potency is read from the fitted curve at half-maximal effect.

This assay is described as follows: VP16 counterscreen qHTS for inhibitors of ROR gamma transcriptional activity.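 Also: Gal4-VP16 expression switched on by copper sulfate through the metallothionein promoter; nearly all actives have a fitted effect of over 50% in size.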 Conditions: Drosophila S2 Gal4-VP16 UAS-luciferase, luminescence, 20 h; series mostly up to 53.6 µM; activity, negative = inhibition: at the top concentration.
For `Cc1c(C)c2c(OCC(=O)NCCCO)cc3c(c2oc1=O)CCC(C)(C)O3`, the “activity, negative = inhibition” value is 4.21%.

On to `COc1cc(SC)ccc1C(=O)Nc1nc(C)cs1`, for which the Potency is 3.98 µM (active). Consider `CN(CCNC(=O)c1cc2c(-c3ccccc3F)nn(C)c2s1)C1CCCCC1`, for which the “activity, negative = inhibition” value is 1.6%.

On to `O=C(N/N=C/c1cccc2cccnc12)[C@H]1C[C@@H]1c1ccccc1`, for which the Potency is 8.91 µM (active). Consider `COc1cc(C(=O)NCc2nnc(SCC(=O)c3ccc(Cl)cc3)o2)cc(OC)c1OC`, for which the “activity, negative = inhibition” value was -6.58%.

Regarding `O=C(NNS(=O)(=O)c1ccc([N+](=O)[O-])cc1)C1CCCCC1`, the “activity, negative = inhibition” value is -5.42%. On to `Cc1cccc(NC(=O)C(C)SCc2ccccc2)c1` (configuration not stated), for which the “activity, negative = inhibition” value is -3.55%. On the same count and under the same terms, to `O=C(CSc1ccc(-c2ccco2)nn1)Nc1cccc(F)c1` belongs -2.6%; to `O=C(c1cccnc1)N1CCN(S(=O)(=O)c2cccs2)CC1`, -8.19%. Regarding `COc1ccc2oc(C(=O)NCc3ccco3)c(C)c2c1`, the “activity, negative = inhibition” value was 27.1%. On the same count and under the same terms, the figure for `CC(=O)Oc1ccc(-c2cccc(C(=O)N3CCCCC3)c2)cc1` is 7.3%.

As for `O=C(NCC1COc2ccccc2O1)C1(c2ccccc2)CCCC1` (configuration not stated), the “activity, negative = inhibition” value was -20.2%. On to `Cc1cccc(OCc2ccc(C(=O)Nc3ccc(F)cc3)cc2)c1`, for which the “activity, negative = inhibition” value was -0.168%. As for `CCc1ccc(N(CC(=O)NCc2cccnc2)S(=O)(=O)c2ccccc2)cc1`, the Potency was 14.1 µM (active).

Regarding `CCNC(=S)N(CCN(CC)CC)Cc1cc2cc3c(cc2[nH]c1=O)OCCO3`, the “activity, negative = inhibition” value is 6.76%.

For the molecule `CCCOc1ccccc1C1CC(=O)Nc2cc3c(cc21)OCO3` (configuration not stated), the Potency is 14.1 µM (active). Take `COc1cc(-c2n[nH]c(=S)n2Cc2ccccc2)cc(OC)c1OC`: the “activity, negative = inhibition” value is 4.14%.

Regarding `Cc1c2c(nc3ccccc13)-c1cccc(=O)n1C2`, the Potency was 8.91 µM (active). With `CCOC(=O)N1CCN(C(c2cccnc2)c2ccc3cccnc3c2O)CC1` (configuration not stated), the Potency was 6.31 µM (active). As to `CC(=O)Nc1cccc(OCC(=O)/C=C2\N(C)c3ccccc3C2(C)C)c1`, the Potency is 3.16 µM (active). For `COc1cccc(CNC(=O)COc2cc(O)c3c(c2)OC(C)(C)CC3=O)c1`, the “activity, negative = inhibition” value was 3.82%. Same read-out and setting: to `O=C(CCCc1ccccc1)NCc1ccccc1` belongs -5.36%; to `COc1cc(/C=N/Nc2ccc(C)cc2)cc(Br)c1O`, -1.91%. Same read-out and setting: the figure for `COCn1c(COc2ccccc2)nc2ccccc21` is 25.9%; for `Cc1cccc(N(C)C(=O)CN2C(=O)COc3ccc(S(=O)(=O)N4CCCCCC4)cc32)c1` it is -1.84%. With `COc1ccc(CNC(=O)Cc2ccc(-c3ccccc3)cc2)cc1OC`, the “activity, negative = inhibition” value is 10.3%.

As to `COc1cc(C(=O)OCC(=O)NC(C)CCc2ccccc2)cc(OC)c1OC` (configuration not stated), the “activity, negative = inhibition” value is 3.99%.

In the case of `COc1ccccc1CN1CCN(C(c2ccccc2)c2ccccc2)CC1`, the “activity, negative = inhibition” value was -11.1%. Take `CN(CC(=O)NCc1ccc(Cl)cc1)S(=O)(=O)c1cccs1`: the “activity, negative = inhibition” value was 24.2%. Turning to `CCn1c(NCCc2ccc(OC)c(OC)c2)nc2c1c(=O)n(C)c(=O)n2C`, the “activity, negative = inhibition” value was -6.82%. Still for that read-out and setting: to `CCC(C)C(=O)Nc1ccccc1N1CCN(c2ccc(F)cc2)CC1` (configuration not stated) belongs 0.0709%. Same read-out and setting: the figure for `O=C(Oc1ccc(Br)cc1)c1cccnc1` is -1.3%. Still for that read-out and setting: the figure for `CC(Oc1ccc(Cl)cc1Cl)C(=O)/C=C/N(C)C` (configuration not stated) is -0.64%.

For `O=C(C1CC(=O)N(c2ccc(Br)cc2)C1)N1CCCC1` (configuration not stated), the “activity, negative = inhibition” value was 2.91%. Still for that read-out and setting: to `NC(=O)N1CCc2ccccc21` belongs -1.97%; to `CCc1nc(NCCO)c(C#N)c2c1CCCC2`, -4.3%. For `O=C(CC1CCCCC1)NCc1ccccc1`, the “activity, negative = inhibition” value is 24%. In the case of `Cn1nccc1C(=O)NC1CCCc2c1cnn2-c1ccc(F)cc1F` (configuration not stated), the Potency was 0.891 µM (active). Consider `CCOC(=O)CCNC(=O)N1CCCC(C(=O)c2ccccc2SC)C1` (configuration not stated), for which the “activity, negative = inhibition” value was 7.34%. Same read-out and setting: to `CCOc1ccc(N2C(=O)CC(N(O)c3ccccc3)C2=O)cc1` (configuration not stated) belongs 2.07%. In the case of `CN(CCO)c1ccc(/C=N/Nc2nncc3ccccc23)cc1`, the Potency was 11.2 µM (active).

Regarding `Cc1nc2cc3c(cc2s1)OCO3`, the “activity, negative = inhibition” value was -16.5%. On to `Cc1ccc(NC(=S)NCc2ccccc2Cl)c(C)c1`, for which the Potency was 5.01 µM (active). With `Cc1onc(C(=O)Nc2ccc3c(c2)OCO3)c1[N+](=O)[O-]`, the “activity, negative = inhibition” value was -0.154%. On the same count and under the same terms, the figure for `CC(=O)Nc1cc(C(=O)O)ccc1S(=O)(=O)c1ccc(Cl)cc1` is 1.43%; for `CC(=O)Nc1ccc(S(=O)(=O)Oc2ccc(/C=N/N=C3/NC(=O)C(CC(=O)O)S3)cc2)cc1` (configuration not stated) it is -5.43%. Turning to `COc1ccc(/C=C2\SC(=S)N(CCC(=O)Nc3cccc(C(=O)O)c3)C2=O)cc1OC`, the “activity, negative = inhibition” value was -1.72%. With `O=C(CCCC(=O)N1CCN(c2cccc(Cl)c2)CC1)c1ccccc1`, the “activity, negative = inhibition” value is 1.45%. Still for that read-out and setting: to `Cn1c(N2CCOCC2)c(C=O)c2ccccc21` belongs 8.57%; to `COc1ccc(C(C(=O)NC2CCCC2)N(CCCO)C(=O)Cn2nnc(-c3ccc(C)o3)n2)cc1` (configuration not stated), 0.18%; to `COc1ccc(CNC(=O)CCCn2nc(C)c([N+](=O)[O-])c2C)cc1`, -10.7%. Take `Fc1ccc(Br)cc1/C=N/n1cnnc1`: the “activity, negative = inhibition” value was -6.06%.
